# Like-named read-outs stand apart in the source and are kept apart here.
# Legend:
# FLT3-autoinhibited = conditions: concentration: 1 μM, replicates: in singlicate; n = 1
# FLT3 = conditions: concentration: 1 μM, replicates: in singlicate; n = 1
# FLT4 = conditions: concentration: 1 μM, replicates: in singlicate; n = 1
# FRK = conditions: concentration: 1 μM, replicates: in singlicate; n = 1
# FYN = conditions: concentration: 1 μM, replicates: in singlicate; n = 1
# GAK = conditions: concentration: 1 μM, replicates: in singlicate; n = 1
# GCN2(Kin.Dom.2,S808G) = test system: T1, GCN2(Kin.Dom.2,S808G); conditions: concentration: 1 μM, replicates: in singlicate; n = 1
# T1 construct: gene EIF2AK4
# GRK1 = conditions: concentration: 1 μM, replicates: in singlicate; n = 1
# GRK2 = test system: T2, GRK2; conditions: concentration: 1 μM, replicates: in singlicate; n = 1
# T2 construct: gene ADRBK1
# GRK3 = test system: T3, GRK3; conditions: concentration: 1 μM, replicates: in singlicate; n = 1
# T3 construct: gene ADRBK2
# GRK4 = conditions: concentration: 1 μM, replicates: in singlicate; n = 1
# GRK7 = conditions: concentration: 1 μM, replicates: in singlicate; n = 1
# GSK3A = conditions: concentration: 1 μM, replicates: in singlicate; n = 1
# GSK3B = conditions: n = 1
# HASPIN = test system: T4, HASPIN; conditions: concentration: 1 μM, replicates: in singlicate; n = 1
# T4 construct: gene GSG2
# HCK = conditions: concentration: 1 μM, replicates: in singlicate; n = 1
# HIPK1 = conditions: concentration: 1 μM, replicates: in singlicate; n = 1
# HIPK2 = conditions: concentration: 1 μM, replicates: in singlicate; n = 1
# HIPK3 = conditions: concentration: 1 μM, replicates: in singlicate; n = 1
# HIPK4 = conditions: concentration: 1 μM, replicates: in singlicate; n = 1
# [1] = concentration: 1 μM, replicates: in singlicate
# 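Also: KINOMEscan kinase panel screen.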
compound,measurement,setting,value
CCn1cnc2c(N)ncnc21 [GW345098],%Inh,FLT3-autoinhibited,0%
same,%Inh,FLT3,13%
same,%Inh,FLT4,13%
same,%Inh,FRK,10%
same,%Inh,FYN,15%
same,%Inh,GAK,0%
same,%Inh,"GCN2(Kin.Dom.2,S808G)",6%
same,%Inh,GRK1,0%
same,%Inh,GRK2,0%
same,%Inh,GRK3,0%
same,%Inh,GRK4,0%
same,%Inh,GRK7,0%
same,%Inh,GSK3A,6%
same,%Inh,GSK3B; [1],9%
same,%Inh,HASPIN,25%
same,%Inh,HCK,30%
same,%Inh,HIPK1,33%
same,%Inh,HIPK2,5%
same,%Inh,HIPK3,30%
same,%Inh,HIPK4,0%
COc1ccc(S(=O)(=O)NC2CCN(c3cc(C)nc(Nc4cccc(C#N)c4)n3)CC2)cc1.O=C(O)C(F)(F)F [GSK1653539],%Inh,FLT3-autoinhibited,0%
same,%Inh,FLT3,0%
same,%Inh,FLT4,2%
same,%Inh,FRK,0%
same,%Inh,FYN,0%
same,%Inh,GAK,0%
same,%Inh,"GCN2(Kin.Dom.2,S808G)",0%
same,%Inh,GRK1,0%
same,%Inh,GRK2,0%
same,%Inh,GRK3,0%
same,%Inh,GRK4,0%
same,%Inh,GRK7,0%
same,%Inh,GSK3A,6%
same,%Inh,GSK3B; [1],0%
same,%Inh,HASPIN,22%
same,%Inh,HCK,0%
same,%Inh,HIPK1,0%
same,%Inh,HIPK2,0%
same,%Inh,HIPK3,4%
same,%Inh,HIPK4,0%
O=C(NCCNc1ccnc(Nc2ccc(F)cc2)n1)Nc1ccccc1F [GSK1379880],%Inh,FLT3-autoinhibited,0%
same,%Inh,FLT3,0%
same,%Inh,FLT4,0%
same,%Inh,FRK,0%
same,%Inh,FYN,28%
same,%Inh,GAK,0%
same,%Inh,"GCN2(Kin.Dom.2,S808G)",3%
same,%Inh,GRK1,0%
same,%Inh,GRK2,0%
same,%Inh,GRK3,23%
same,%Inh,GRK4,0%
same,%Inh,GRK7,0%
same,%Inh,GSK3A,2%
same,%Inh,GSK3B; [1],0%
same,%Inh,HASPIN,0%
same,%Inh,HCK,0%
same,%Inh,HIPK1,0%
same,%Inh,HIPK2,0%
same,%Inh,HIPK3,19%
same,%Inh,HIPK4,0%
Cc1c(Cn2c(C)nn3c(=O)cc(N4CCOC(C)C4)nc23)cccc1C(F)(F)F (stereo not drawn) [GSK2344444],%Inh,FLT3-autoinhibited,3%
same,%Inh,FLT3,0%
same,%Inh,FLT4,11%
same,%Inh,FRK,0%
same,%Inh,FYN,2%
same,%Inh,GAK,0%
same,%Inh,"GCN2(Kin.Dom.2,S808G)",0%
same,%Inh,GRK1,1%
same,%Inh,GRK2,0%
same,%Inh,GRK3,0%
same,%Inh,GRK4,0%
same,%Inh,GRK7,0%
same,%Inh,GSK3A,0%
same,%Inh,GSK3B; [1],10%
same,%Inh,HASPIN,0%
same,%Inh,HCK,0%
same,%Inh,HIPK1,0%
same,%Inh,HIPK2,0%
same,%Inh,HIPK3,7%
same,%Inh,HIPK4,0%
COc1ccc(Nc2ncc(C#N)c(Nc3ccccc3C(N)=O)n2)cc1N1CCN(C)CC1.Cl [GSK1558669],%Inh,FLT3-autoinhibited,99.9%
same,%Inh,FLT3,99.8%
same,%Inh,FLT4,100%
same,%Inh,FRK,83%
same,%Inh,FYN,96.8%
same,%Inh,GAK,98.1%
same,%Inh,"GCN2(Kin.Dom.2,S808G)",100%
same,%Inh,GRK1,55%
same,%Inh,GRK2,35%
same,%Inh,GRK3,0%
same,%Inh,GRK4,96%
same,%Inh,GRK7,46%
same,%Inh,GSK3A,99.8%
same,%Inh,GSK3B; [1],99.8%
same,%Inh,HASPIN,88%
same,%Inh,HCK,98.8%
same,%Inh,HIPK1,100%
same,%Inh,HIPK2,98.8%
same,%Inh,HIPK3,99.8%
same,%Inh,HIPK4,89%
N#Cc1ccc(-c2cc(-c3c[nH]nc3-c3ccccn3)ccn2)cc1 [GW693028],%Inh,FLT3-autoinhibited,0%
same,%Inh,FLT3,0%
same,%Inh,FLT4,0%
same,%Inh,FRK,25%
same,%Inh,FYN,0%
same,%Inh,GAK,69%
same,%Inh,"GCN2(Kin.Dom.2,S808G)",0%
same,%Inh,GRK1,0%
same,%Inh,GRK2,0%
same,%Inh,GRK3,70%
same,%Inh,GRK4,3%
same,%Inh,GRK7,0%
same,%Inh,GSK3A,12%
same,%Inh,GSK3B; [1],4%
same,%Inh,HASPIN,0%
same,%Inh,HCK,0%
same,%Inh,HIPK1,0%
same,%Inh,HIPK2,0%
same,%Inh,HIPK3,0%
same,%Inh,HIPK4,0%
Fc1ccc(-c2nn3c(OCC(F)(F)F)cccc3c2-c2ccncc2)cc1 [GW514784],%Inh,FLT3-autoinhibited,0%
same,%Inh,FLT3,4%
same,%Inh,FLT4,0%
same,%Inh,FRK,5%
same,%Inh,FYN,0%
same,%Inh,GAK,85%
same,%Inh,"GCN2(Kin.Dom.2,S808G)",0%
same,%Inh,GRK1,0%
same,%Inh,GRK2,0%
same,%Inh,GRK3,45%
same,%Inh,GRK4,0%
same,%Inh,GRK7,0%
same,%Inh,GSK3A,10%
same,%Inh,GSK3B; [1],0%
same,%Inh,HASPIN,67%
same,%Inh,HCK,0%
same,%Inh,HIPK1,0%
same,%Inh,HIPK2,0%
same,%Inh,HIPK3,5%
same,%Inh,HIPK4,0%
Cc1cccc(-c2nc(-c3ccc(S(C)(=O)=O)cc3)sc2-c2ccncc2)c1,%Inh,FLT3-autoinhibited,2%
same,%Inh,FLT3,14%
same,%Inh,FLT4,8%
same,%Inh,FRK,0%
same,%Inh,FYN,0%
same,%Inh,GAK,5%
same,%Inh,"GCN2(Kin.Dom.2,S808G)",0%
same,%Inh,GRK1,0%
same,%Inh,GRK2,0%
same,%Inh,GRK3,3%
same,%Inh,GRK4,0%
same,%Inh,GRK7,31%
same,%Inh,GSK3A,0%
same,%Inh,GSK3B; [1],3%
same,%Inh,HASPIN,0%
same,%Inh,HCK,11%
same,%Inh,HIPK1,8%
same,%Inh,HIPK2,0%
same,%Inh,HIPK3,15%
same,%Inh,HIPK4,4%
CN(C1=C(c2ccccc2)C(=O)NC1=O)c1ccccc1 [SB-334860],%Inh,FLT3-autoinhibited,3%
same,%Inh,FLT3,0%
same,%Inh,FLT4,20%
same,%Inh,FRK,2%
same,%Inh,FYN,39%
same,%Inh,GAK,7%
same,%Inh,"GCN2(Kin.Dom.2,S808G)",0%
same,%Inh,GRK1,9%
same,%Inh,GRK2,8%
same,%Inh,GRK3,7%
same,%Inh,GRK4,0%
same,%Inh,GRK7,0%
same,%Inh,GSK3A,13%
same,%Inh,GSK3B; 1 µM,0%
same,%Inh,HASPIN,0%
same,%Inh,HCK,0%
same,%Inh,HIPK1,3%
same,%Inh,HIPK2,0%
same,%Inh,HIPK3,15%
same,%Inh,HIPK4,2%
CN1c2ccc(NCc3ccc(F)cc3)cc2-c2c(cnn2C)S1(=O)=O,%Inh,FLT3-autoinhibited,24%
same,%Inh,FLT3,12%
same,%Inh,FLT4,0%
same,%Inh,FRK,10%
same,%Inh,FYN,12%
same,%Inh,GAK,0%
same,%Inh,"GCN2(Kin.Dom.2,S808G)",0%
same,%Inh,GRK1,11%
same,%Inh,GRK2,0%
same,%Inh,GRK3,0%
same,%Inh,GRK4,0%
same,%Inh,GRK7,0%
same,%Inh,GSK3A,22%
same,%Inh,GSK3B; [1],0%
same,%Inh,HASPIN,37%
same,%Inh,HCK,8%
same,%Inh,HIPK1,6%
same,%Inh,HIPK2,0%
same,%Inh,HIPK3,0%
same,%Inh,HIPK4,0%
O=C1NC(=O)C(N2CCc3ccccc32)=C1c1cccc(Cl)c1 [SB-408010],%Inh,FLT3-autoinhibited,21%
same,%Inh,FLT3,0%
same,%Inh,FLT4,2%
same,%Inh,FRK,0%
same,%Inh,FYN,0%
same,%Inh,GAK,10%
same,%Inh,"GCN2(Kin.Dom.2,S808G)",17%
same,%Inh,GRK1,53%
same,%Inh,GRK2,0%
same,%Inh,GRK3,0%
same,%Inh,GRK4,29%
same,%Inh,GRK7,5%
same,%Inh,GSK3A,2%
same,%Inh,GSK3B; 1 µM,27%
same,%Inh,HASPIN,0%
same,%Inh,HCK,25%
same,%Inh,HIPK1,27%
same,%Inh,HIPK2,13%
same,%Inh,HIPK3,7%
same,%Inh,HIPK4,0%
Nc1nccc(-c2c(-c3ccc(F)cc3)ncn2C2CCN(CC(F)(F)F)CC2)n1 [SB-236560],%Inh,FLT3-autoinhibited,0%
same,%Inh,FLT3,18%
same,%Inh,FLT4,21%
same,%Inh,FRK,1%
same,%Inh,FYN,0%
same,%Inh,GAK,15%
same,%Inh,"GCN2(Kin.Dom.2,S808G)",48%
same,%Inh,GRK1,18%
same,%Inh,GRK2,16%
same,%Inh,GRK3,0%
same,%Inh,GRK4,10%
same,%Inh,GRK7,2%
same,%Inh,GSK3A,0%
same,%Inh,GSK3B; [1],0%
same,%Inh,HASPIN,36%
same,%Inh,HCK,0%
same,%Inh,HIPK1,27%
same,%Inh,HIPK2,57%
same,%Inh,HIPK3,0%
same,%Inh,HIPK4,0%
